Measured values reported in PubChem BioAssay AID588783 (NMMLSC, 2011).
Measured potencies and affinities stand elsewhere.

Tested on: beta-arrestin 1 peptide binding to AP-2 beta2-adaptin appendage (human)
Test: beta-arrestin/AP2 interaction blockers, potency – biochemical, cherry pick 1, beta2-adaptin appendage, flow cytometry, dose response (AID 588783)
Settings: Bead flow cytometry, FITC-arrestin peptide binding GST-AP2; at 9.12 µM; active compounds read high;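 active means inhibition of specific binding of 40% or more; inactive means inhibition of specific binding below 40%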

Inhibition of specific binding, inactive:
COc1cc(C2Nc3cccc4cccc(c34)N2)cc(OC)c1O 12%, O=C(NCC1COc2ccccc2O1)c1ccc(NC(=O)C(c2ccccc2)c2ccccc2)cc1 (stereo unspecified) 7%, Nc1c(C(=O)NC2CC2)sc2nc3c(c(-c4ccco4)c12)CC/C3=C/c1ccco1 22%, COC(=O)c1ccccc1N/C=C1\CCc2c(c(C)nn2-c2ccccn2)C1=O 7%, CN1c2ccccc2N(C)C1(C)c1ccccc1 3%, Cc1nn(-c2ccccn2)c2c1C(c1ccsc1)C1=C(CCCC1=O)N2 (stereo unspecified) 12%
